Test results from ChEMBL document CHEMBL1961873, “Compounds: GSK PKIS; Assays: Nanosyn kinase panel” (2012).

How the values were obtained:
[1] = biological target: Protein kinase C gamma type (Homo sapiens) (UniProt P05129); details: at 1 µM;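 also: each value is an averaged percent inhibition of the enzyme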
[2] = biological target: T1, Protein kinase C iota type (Homo sapiens) (UniProt P41743); details: at 0.1 µM
T1 sequence (whole entry): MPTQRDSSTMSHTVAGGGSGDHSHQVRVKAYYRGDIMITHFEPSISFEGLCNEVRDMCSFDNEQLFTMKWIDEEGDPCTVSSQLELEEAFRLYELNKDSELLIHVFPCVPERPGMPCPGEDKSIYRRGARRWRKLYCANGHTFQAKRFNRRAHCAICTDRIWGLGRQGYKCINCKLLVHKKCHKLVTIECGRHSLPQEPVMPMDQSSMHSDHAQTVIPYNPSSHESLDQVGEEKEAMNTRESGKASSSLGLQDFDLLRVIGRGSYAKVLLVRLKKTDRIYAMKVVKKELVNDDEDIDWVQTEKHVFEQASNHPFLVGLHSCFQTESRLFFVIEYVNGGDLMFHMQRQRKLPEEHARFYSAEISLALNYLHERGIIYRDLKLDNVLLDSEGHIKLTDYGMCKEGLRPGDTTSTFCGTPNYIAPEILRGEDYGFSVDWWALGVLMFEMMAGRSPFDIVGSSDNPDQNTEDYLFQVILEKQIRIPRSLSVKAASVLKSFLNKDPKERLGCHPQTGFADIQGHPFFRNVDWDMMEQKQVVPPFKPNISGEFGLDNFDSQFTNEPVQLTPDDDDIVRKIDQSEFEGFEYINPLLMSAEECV

[3] = biological target: T1, Protein kinase C iota type (Homo sapiens); details: at 1 µM
[4] = biological target: Protein kinase C theta type (Homo sapiens) (UniProt Q04759); details: at 0.1 µM
Chain of Protein kinase C theta type (Homo sapiens) (Q04759 whole entry, looked up): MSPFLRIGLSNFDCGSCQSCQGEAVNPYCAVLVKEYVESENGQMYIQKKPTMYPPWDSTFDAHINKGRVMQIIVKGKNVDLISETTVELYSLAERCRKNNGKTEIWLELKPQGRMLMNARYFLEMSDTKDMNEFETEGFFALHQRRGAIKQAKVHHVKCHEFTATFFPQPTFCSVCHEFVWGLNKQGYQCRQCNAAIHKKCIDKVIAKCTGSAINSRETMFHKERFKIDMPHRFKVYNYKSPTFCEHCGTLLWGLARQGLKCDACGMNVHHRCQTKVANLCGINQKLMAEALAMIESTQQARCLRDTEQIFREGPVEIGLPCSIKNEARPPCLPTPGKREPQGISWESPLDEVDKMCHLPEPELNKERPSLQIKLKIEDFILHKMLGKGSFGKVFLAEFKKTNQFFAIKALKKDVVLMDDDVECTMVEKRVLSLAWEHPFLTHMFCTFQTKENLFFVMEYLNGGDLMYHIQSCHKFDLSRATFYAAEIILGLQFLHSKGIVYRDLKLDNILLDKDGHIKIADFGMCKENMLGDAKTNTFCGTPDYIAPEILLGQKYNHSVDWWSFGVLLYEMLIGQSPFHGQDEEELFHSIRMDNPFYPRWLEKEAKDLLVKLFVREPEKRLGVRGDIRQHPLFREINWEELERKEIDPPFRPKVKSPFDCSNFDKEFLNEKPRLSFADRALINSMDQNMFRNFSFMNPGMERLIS

[5] = biological target: Protein kinase C theta type (Homo sapiens) (UniProt Q04759); details: at 1 µM
[6] = biological target: Protein kinase C beta type (Homo sapiens) (UniProt P05771); details: at 0.1 µM
Chain of Protein kinase C beta type (Homo sapiens) (P05771 2-671 limits assumed): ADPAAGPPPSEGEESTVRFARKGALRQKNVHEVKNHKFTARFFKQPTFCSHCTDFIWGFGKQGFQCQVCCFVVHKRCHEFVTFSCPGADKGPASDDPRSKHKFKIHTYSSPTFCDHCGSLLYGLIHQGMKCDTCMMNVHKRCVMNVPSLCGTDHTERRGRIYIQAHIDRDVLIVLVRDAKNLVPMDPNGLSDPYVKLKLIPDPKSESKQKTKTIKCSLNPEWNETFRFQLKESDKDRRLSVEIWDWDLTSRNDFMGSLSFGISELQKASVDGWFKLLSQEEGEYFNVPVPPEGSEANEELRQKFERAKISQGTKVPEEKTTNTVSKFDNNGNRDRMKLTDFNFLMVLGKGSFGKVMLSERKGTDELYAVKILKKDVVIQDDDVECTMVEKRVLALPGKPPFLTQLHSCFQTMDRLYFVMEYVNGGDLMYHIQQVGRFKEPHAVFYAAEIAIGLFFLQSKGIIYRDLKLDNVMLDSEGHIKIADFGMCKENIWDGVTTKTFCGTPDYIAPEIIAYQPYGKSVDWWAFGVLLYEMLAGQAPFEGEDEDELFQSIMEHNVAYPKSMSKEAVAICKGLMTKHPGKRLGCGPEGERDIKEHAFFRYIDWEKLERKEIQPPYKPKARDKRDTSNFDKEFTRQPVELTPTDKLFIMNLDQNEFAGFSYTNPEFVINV

[7] = biological target: Protein kinase C beta type (Homo sapiens) (UniProt P05771); details: at 1 µM
[8] = biological target: T2, Serine/threonine-protein kinase D1 (Homo sapiens) (UniProt Q15139); details: at 0.1 µM
T2 sequence (whole entry): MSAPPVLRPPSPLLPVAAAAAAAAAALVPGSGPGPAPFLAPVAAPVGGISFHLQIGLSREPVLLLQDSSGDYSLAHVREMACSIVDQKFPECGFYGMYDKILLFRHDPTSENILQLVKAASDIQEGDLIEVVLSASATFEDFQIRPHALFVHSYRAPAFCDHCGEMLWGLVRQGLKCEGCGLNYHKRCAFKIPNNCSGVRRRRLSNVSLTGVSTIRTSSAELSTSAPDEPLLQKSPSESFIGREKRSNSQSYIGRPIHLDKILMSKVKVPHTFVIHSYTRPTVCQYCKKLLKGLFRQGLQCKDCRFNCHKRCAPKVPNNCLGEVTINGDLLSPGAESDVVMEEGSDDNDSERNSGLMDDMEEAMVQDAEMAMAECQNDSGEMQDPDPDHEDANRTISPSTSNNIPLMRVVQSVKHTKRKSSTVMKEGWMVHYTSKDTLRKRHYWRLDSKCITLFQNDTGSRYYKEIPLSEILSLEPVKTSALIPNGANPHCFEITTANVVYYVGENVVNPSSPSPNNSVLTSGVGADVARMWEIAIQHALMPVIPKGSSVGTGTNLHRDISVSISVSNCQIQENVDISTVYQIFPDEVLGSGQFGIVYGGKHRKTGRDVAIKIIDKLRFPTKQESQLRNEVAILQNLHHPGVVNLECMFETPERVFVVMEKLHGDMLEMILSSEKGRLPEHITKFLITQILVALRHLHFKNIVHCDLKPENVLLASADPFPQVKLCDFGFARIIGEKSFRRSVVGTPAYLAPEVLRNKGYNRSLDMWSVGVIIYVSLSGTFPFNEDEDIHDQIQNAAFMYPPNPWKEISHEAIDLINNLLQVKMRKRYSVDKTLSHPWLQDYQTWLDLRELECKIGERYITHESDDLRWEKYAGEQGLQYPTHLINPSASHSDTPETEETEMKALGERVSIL

[9] = biological target: T2, Serine/threonine-protein kinase D1 (Homo sapiens); details: at 1 µM
[10] = biological target: T3, Serine/threonine-protein kinase D2 (Homo sapiens) (UniProt Q9BZL6); details: at 0.1 µM
T3 sequence (whole entry): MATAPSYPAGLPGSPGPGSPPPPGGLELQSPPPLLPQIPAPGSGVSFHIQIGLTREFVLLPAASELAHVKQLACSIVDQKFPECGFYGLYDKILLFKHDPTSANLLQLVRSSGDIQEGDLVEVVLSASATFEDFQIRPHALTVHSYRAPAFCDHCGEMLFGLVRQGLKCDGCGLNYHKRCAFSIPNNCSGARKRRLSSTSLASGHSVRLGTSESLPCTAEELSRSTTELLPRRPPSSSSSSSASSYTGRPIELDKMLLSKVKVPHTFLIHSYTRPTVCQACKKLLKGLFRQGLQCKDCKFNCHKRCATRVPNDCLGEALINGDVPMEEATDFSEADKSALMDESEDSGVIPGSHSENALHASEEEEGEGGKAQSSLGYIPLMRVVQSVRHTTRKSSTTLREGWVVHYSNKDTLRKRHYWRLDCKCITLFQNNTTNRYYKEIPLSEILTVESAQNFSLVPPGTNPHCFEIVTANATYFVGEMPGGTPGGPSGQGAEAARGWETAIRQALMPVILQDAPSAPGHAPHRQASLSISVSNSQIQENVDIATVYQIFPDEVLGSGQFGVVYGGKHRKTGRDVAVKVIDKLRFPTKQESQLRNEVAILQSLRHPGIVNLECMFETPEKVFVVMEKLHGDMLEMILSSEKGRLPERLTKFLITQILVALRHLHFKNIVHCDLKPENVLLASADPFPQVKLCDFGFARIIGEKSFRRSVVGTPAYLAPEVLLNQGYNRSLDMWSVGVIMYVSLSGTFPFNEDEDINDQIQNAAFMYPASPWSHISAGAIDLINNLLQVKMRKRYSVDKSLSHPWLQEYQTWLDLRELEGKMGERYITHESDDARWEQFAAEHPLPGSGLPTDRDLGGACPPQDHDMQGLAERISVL

[11] = biological target: T3, Serine/threonine-protein kinase D2 (Homo sapiens); details: at 1 µM
[12] = biological target: T4, Serine/threonine-protein kinase D3 (Homo sapiens) (UniProt O94806); details: at 0.1 µM
T4 sequence (whole entry): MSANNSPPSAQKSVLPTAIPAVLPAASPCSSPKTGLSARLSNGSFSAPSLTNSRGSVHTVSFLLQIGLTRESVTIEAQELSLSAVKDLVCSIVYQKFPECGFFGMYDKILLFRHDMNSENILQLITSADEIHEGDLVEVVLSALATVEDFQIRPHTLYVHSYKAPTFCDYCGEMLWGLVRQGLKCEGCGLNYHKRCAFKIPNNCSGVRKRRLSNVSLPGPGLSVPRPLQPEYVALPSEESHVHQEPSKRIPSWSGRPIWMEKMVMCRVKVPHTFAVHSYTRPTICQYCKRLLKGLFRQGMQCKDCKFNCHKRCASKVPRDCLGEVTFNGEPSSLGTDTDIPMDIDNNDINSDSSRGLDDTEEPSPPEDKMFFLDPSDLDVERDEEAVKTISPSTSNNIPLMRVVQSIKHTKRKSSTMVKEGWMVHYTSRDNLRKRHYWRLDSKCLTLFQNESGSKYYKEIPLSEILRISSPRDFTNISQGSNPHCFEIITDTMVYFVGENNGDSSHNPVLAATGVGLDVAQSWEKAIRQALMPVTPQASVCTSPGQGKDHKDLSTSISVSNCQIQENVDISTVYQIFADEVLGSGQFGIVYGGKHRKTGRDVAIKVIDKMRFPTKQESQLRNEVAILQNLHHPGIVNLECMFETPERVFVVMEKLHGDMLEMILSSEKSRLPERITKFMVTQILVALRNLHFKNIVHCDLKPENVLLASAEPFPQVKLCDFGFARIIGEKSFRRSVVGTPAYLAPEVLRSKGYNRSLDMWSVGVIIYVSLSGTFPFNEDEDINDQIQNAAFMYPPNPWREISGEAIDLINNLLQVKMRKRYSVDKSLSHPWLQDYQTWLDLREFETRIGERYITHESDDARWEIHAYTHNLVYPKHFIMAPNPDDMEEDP

[13] = biological target: T4, Serine/threonine-protein kinase D3 (Homo sapiens); details: at 1 µM
[14] = biological target: T5, cGMP-dependent protein kinase 1 (Homo sapiens) (UniProt Q13976); details: at 0.1 µM
T5 sequence (whole entry): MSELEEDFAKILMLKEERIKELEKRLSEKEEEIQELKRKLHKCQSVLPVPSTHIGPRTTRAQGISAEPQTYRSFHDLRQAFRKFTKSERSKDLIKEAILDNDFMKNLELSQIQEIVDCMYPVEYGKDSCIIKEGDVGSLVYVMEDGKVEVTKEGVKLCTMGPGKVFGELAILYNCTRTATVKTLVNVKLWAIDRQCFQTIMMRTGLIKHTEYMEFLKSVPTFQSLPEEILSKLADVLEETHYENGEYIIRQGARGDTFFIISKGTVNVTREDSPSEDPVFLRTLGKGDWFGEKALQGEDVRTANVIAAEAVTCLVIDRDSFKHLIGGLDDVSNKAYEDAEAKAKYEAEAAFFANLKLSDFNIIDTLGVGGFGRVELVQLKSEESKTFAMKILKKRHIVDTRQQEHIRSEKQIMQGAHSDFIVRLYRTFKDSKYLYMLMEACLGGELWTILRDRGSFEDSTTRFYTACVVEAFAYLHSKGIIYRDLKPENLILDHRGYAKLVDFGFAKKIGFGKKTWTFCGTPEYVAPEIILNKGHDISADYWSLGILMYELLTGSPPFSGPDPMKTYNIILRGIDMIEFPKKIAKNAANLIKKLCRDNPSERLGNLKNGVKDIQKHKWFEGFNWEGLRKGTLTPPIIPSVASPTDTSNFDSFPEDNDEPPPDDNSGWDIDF

[15] = biological target: T5, cGMP-dependent protein kinase 1 (Homo sapiens); details: at 1 µM
[16] = biological target: T6, cGMP-dependent protein kinase 2 (Homo sapiens) (UniProt Q13237); details: at 0.1 µM
T6 sequence (whole entry): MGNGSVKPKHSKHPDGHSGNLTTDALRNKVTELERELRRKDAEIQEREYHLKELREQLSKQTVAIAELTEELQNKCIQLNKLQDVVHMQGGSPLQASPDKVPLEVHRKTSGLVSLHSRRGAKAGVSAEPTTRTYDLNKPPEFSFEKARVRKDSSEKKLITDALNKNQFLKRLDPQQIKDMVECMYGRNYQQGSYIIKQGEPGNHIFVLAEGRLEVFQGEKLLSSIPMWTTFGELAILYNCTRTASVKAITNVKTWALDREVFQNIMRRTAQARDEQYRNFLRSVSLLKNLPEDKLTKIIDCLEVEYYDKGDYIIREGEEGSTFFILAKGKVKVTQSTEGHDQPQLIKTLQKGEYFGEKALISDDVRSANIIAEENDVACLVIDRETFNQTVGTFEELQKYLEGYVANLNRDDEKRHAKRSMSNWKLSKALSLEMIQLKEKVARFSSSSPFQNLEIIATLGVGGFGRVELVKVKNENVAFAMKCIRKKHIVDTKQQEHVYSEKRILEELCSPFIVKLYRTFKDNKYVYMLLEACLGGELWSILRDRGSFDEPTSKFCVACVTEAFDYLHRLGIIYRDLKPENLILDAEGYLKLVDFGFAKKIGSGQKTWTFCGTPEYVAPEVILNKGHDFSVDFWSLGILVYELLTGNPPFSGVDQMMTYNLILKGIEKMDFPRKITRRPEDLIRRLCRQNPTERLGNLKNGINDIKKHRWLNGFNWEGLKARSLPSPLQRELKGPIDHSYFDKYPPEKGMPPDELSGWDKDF

[17] = biological target: T6, cGMP-dependent protein kinase 2 (Homo sapiens); details: at 1 µM
[18] = biological target: T7, cAMP-dependent protein kinase catalytic subunit PRKX (Homo sapiens) (UniProt P51817); details: at 0.1 µM
T7 sequence (whole entry): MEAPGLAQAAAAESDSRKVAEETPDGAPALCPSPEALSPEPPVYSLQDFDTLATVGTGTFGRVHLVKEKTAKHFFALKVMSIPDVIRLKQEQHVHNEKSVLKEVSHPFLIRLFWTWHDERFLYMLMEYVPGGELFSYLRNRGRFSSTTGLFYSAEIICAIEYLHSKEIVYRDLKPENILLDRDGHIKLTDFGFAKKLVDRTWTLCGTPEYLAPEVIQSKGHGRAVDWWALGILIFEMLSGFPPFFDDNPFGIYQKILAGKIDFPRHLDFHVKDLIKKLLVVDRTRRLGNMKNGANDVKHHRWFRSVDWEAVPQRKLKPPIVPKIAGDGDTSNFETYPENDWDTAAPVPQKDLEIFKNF

[19] = biological target: T7, cAMP-dependent protein kinase catalytic subunit PRKX (Homo sapiens); details: at 1 µM
[20] = biological target: Rho-associated protein kinase 1 (Homo sapiens) (UniProt Q13464); details: at 0.1 µM;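 also: values are mean percent inhibition of ROCK1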
Chain of Rho-associated protein kinase 1 (Homo sapiens) (Q13464 2-1354 limits assumed): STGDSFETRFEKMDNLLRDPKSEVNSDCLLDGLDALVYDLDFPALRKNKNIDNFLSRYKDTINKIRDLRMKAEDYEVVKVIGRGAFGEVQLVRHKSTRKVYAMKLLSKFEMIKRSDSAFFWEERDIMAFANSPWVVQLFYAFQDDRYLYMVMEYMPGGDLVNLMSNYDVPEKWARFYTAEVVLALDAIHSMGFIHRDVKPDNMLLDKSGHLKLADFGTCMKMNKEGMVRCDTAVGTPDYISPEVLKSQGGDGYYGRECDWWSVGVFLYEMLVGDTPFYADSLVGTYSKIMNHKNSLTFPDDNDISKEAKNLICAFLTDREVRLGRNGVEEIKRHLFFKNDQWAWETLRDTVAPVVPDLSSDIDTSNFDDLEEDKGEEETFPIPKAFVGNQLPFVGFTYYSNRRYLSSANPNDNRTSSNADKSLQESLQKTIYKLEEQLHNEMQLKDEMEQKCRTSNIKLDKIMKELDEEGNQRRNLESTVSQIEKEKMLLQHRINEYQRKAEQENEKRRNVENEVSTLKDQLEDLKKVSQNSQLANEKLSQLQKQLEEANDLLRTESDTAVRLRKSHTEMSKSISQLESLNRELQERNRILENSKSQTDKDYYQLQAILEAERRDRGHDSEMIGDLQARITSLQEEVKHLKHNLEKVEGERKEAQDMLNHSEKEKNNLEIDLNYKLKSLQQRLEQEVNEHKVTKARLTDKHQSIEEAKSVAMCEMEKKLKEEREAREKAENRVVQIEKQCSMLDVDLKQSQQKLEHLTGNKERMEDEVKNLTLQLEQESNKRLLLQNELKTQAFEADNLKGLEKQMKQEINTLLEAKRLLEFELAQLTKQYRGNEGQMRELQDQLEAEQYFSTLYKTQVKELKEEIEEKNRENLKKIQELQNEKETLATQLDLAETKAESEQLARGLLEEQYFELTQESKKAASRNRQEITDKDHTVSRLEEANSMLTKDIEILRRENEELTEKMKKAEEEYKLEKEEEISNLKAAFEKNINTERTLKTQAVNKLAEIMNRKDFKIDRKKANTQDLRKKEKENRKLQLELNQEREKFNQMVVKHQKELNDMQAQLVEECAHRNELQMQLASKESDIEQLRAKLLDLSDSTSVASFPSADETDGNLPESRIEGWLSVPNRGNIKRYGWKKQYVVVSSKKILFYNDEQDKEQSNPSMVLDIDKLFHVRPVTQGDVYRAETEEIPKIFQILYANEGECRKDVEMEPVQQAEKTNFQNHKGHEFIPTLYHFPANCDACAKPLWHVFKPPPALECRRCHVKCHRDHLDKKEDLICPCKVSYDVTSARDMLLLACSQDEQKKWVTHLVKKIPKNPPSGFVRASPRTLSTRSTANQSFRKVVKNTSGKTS

SMILES	inhibition [1] [%]	inhibition [2] [%]	inhibition [3] [%]	inhibition [4] [%]	inhibition [5] [%]	inhibition [6] [%]	inhibition [7] [%]	inhibition [8] [%]	inhibition [9] [%]	inhibition [10] [%]	inhibition [11] [%]	inhibition [12] [%]	inhibition [13] [%]	inhibition [14] [%]	inhibition [15] [%]	inhibition [16] [%]	inhibition [17] [%]	inhibition [18] [%]	inhibition [19] [%]	inhibition [20] [%]
COc1ccc(-c2nn3ncccc3c2-c2ccnc(Nc3ccc(F)c(F)c3)n2)cc1	6.44	1.96	0.63	2.86	7.77	1.81	3.24	4.47	5.19	3.52	5.42	4.4	5.09	2.68	3.58	5.81	5.3	3.54	8.39	1.21
CN(C)CCNC(=O)Nc1ccc(N(C)c2ccnc(Nc3ccc(CS(C)(=O)=O)cc3)n2)cc1	3.46	1.77	4.15	2.29	2.96	0.79	0.59	3.85	7.28	3.75	6.51	4.97	5.75	3.82	4.38	1.71	3.5	0.73	0.09	3.43
COc1cc(Nc2ncc(-c3ccccc3)o2)cc(OC)c1	2.55	2.88	3.11	2.43	3.38	0.78	2.17	4.12	5.16	3.39	1.86	5.05	4.51	1.76	1.96	1.74	2.19	0.91	4.53	2.5
